Test results from PubChem BioAssay AID2283149 (EPA ToxCast).
Records with an inconclusive call do not appear. Active and inactive are the calls of the source. How the source made its calls: active means hit-call score of the fitted dose curve at least 0.9, where 1 is the maximum; inconclusive means response in the unintended direction; inactive means score below 0.9.

target: human Casein Kinase 1-alpha (CK1a), CSNK1A1 (gene 1452) (UniProt P48729); assay: NVS_ENZ_hCK1a: NovaScreen (NVS) Enzymatic Assay for human Casein Kinase 1-alpha (CK1a)
Sequence (P48729 whole entry, looked up): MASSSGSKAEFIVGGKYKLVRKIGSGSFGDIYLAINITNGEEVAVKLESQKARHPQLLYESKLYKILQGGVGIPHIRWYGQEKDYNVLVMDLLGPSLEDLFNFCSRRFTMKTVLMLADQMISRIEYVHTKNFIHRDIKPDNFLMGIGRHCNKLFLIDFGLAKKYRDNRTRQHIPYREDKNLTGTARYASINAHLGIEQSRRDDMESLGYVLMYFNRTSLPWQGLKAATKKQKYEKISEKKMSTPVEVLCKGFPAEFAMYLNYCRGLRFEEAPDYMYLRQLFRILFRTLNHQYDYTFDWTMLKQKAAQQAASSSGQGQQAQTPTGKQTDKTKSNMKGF
Protocol: NVS_ENZ_hCK1a is a biochemical, single-readout assay that uses extracted gene-proteins in a cell-free assay. Measurements were taken 1 hour after chemical dosing in a 384-well plate.NVS_ENZ_hCK1a is one of one assay component(s) measured or calculated from the NVS_ENZ_hCK1a assay. It is designed to make measurements of enzyme activity, a form of enzyme reporter, as detected with fluorescence intensity signals by Fluorescence and electrophoretic mobility shift technology.Data from the assay component NVS_ENZ_hCK1a was analyzed into 1 assay endpoint. This assay endpoint, NVS_ENZ_hCK1a, was analyzed in the positive analysis fitting direction relative to DMSO as the negative control and baseline of activity. Using a type of enzyme reporter, loss-of-signal activity can be used to understand changes in the enzymatic activity as they relate to the gene CSNK1A1. Furthermore, this assay endpoint can be referred to as a primary readout, because this assay has produced multiple assay endpoints where this one serves a enzymatic activity function. To generalize the intended target to other relatable targets, this assay endpoint is annotated to the kinase intended target family, where the subfamily is serine/threonine kinase.
Binding assays used specific radioligands (tritiated, iodinated) with non-radioactive competitive displacement ligands in agonist or antagonist protocols (as indicated) and various reference compounds and inhibitors to titrate specific binding to receptors and transporters. Most enzyme assays (CYPs, kinases, phosphatases, proteases, HDACs) used recombinant protein and specific substrates (fluorescence mostly, some colorimetric and radioactive) and inhibitors, followed by a biochemical separation of substrate and product. All assays for the biochemical HTS were initially run in duplicate at a single concentration (10 uM for CYP450 assays and 25 uM for all others). Assay-chemical combinations meeting a pre-defined threshold (e.g., 30% inhibition and other criteria defined below) were then run in singleton concentration-response format with maximum concentration of 20 uM for CYPs and 50 uM for all others. Each assay was run with positive and negative controls, and concurrent controls on every plate. The follow-up (secondary) screen tested active chemical-pairs in concentration series, as well as a few additional assays not tested in the primary screen, some selected negative inactives, and several cases re-run in the concentration series for confirmatory purposes.

Structure (SMILES)	AC50	outcome
O=C(O)C1(C(=O)Nc2ccc(Cl)cc2Cl)CC1	8.67 µM (active)	
CN(C)[C@@H]1C(=O)C(C(N)=O)=C(O)[C@@]2(O)C(=O)C3=C(O)c4c(O)cccc4[C@@](C)(O)[C@H]3[C@H](O)[C@@H]12	36.4 µM (active)	
Nc1nc(N)nc(NC2CC2)n1		inactive
O=C(Nc1ccc([N+](=O)[O-])cc1Cl)c1cc(Cl)ccc1O		inactive
O=S(=O)(O)C(F)(F)C(F)(F)C(F)(F)C(F)(F)C(F)(F)C(F)(F)C(F)(F)C(F)(F)F	21.1 µM (active)	
S=C(S)NCCNC(=S)S.[Mn+2].[S-]C([S-])=NCCN=C([S-])[S-].[Zn+2]	9.19 µM (active)	
S=C([S-])NCCNC(=S)[S-].[Mn+2]	19.4 µM (active)	
N#CSCSC#N		inactive
CO/C=C(/C(=O)OC)c1ccccc1Oc1cc(Oc2ccccc2C#N)ncn1		inactive
